Assay outcomes (PubChem)
IkB sig inh – IkB Signaling | ABC-DLBCL IkBa-CBG/CBR dual luciferase ratio, 4 h; response scale: scaled: untreated 0%, proteasome inhibitor 100% | Potency, µM (doses to about 57.1 µM), without a hit: top-dose IkBa stabilization activation | hit rate 0.04% among 110,000; active = well fitted curve in the direction sought with a large enough effect in the signal ratio, not every such curve was filed as active; inconclusive = small, poorly fitted or top-dose-only effect, or a change in a side signal; the % refers to the signal ratio;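 note: the direction sought is a rising ratio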
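Luminescence ratio of IκBα-fused green versus native red beetle luciferase in OCI-Ly3 cells, 4 h post-doxycycline with compound; red signal alone, scaled from basal (0%) to zero light (-100%), flagged nonspecific or cytotoxic effects.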
HEK293 cAMP cs – qHTS Assay for Agonists of the Thyroid Stimulating Hormone Receptor: Activators of Intracellular cAMP Concentrations in Parental HEK 293. parental HEK293 CNG cAMP sensor, membrane potential fluorescence. Potency, µM (top dose mostly 57.1 µM), for inactives: at the top dose activation, hits mostly activators. hit rate 2.5% among 73,000. AID 938, 2007; note: % of control where 0% means no effect; nearly all actives have a fitted effect of over 55% in size
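Parental HEK 293 cells stably expressing a modified CNG channel (no TSHR) report cAMP rise as membrane depolarization. Membrane potential dye with 100 uM RO 20-1724 was loaded for 60 min at room temperature, then compound added for 30 min; fluorescence read at 590 nm.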
TSHR agonist – qHTS Assay for Agonists of the Thyroid Stimulating Hormone Receptor | Thyrotropin receptor (Homo sapiens), P16473 | HEK293-CNG-TSHR cells (CNG channel as cAMP sensor), membrane potential dye, cAMP | Potency, µM (highest dose often 57.1 µM), for inactives: at the top dose activation, usual class: activators | hit rate 0.48% among 73,000 | AID 926, 2007; active = well fitted activation curve with a large enough effect in the main read-out, with a control signal flat, not every such curve was filed as active; inconclusive = small, poorly fitted or top-dose-only effect, or a change in a side signal; inactive = no such curve, though single readings can be large or run the other way; % of control where 0% means no effect;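 note: the control signal comes from parental cells without the receptor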
Target sequence (P16473 whole entry, looked up): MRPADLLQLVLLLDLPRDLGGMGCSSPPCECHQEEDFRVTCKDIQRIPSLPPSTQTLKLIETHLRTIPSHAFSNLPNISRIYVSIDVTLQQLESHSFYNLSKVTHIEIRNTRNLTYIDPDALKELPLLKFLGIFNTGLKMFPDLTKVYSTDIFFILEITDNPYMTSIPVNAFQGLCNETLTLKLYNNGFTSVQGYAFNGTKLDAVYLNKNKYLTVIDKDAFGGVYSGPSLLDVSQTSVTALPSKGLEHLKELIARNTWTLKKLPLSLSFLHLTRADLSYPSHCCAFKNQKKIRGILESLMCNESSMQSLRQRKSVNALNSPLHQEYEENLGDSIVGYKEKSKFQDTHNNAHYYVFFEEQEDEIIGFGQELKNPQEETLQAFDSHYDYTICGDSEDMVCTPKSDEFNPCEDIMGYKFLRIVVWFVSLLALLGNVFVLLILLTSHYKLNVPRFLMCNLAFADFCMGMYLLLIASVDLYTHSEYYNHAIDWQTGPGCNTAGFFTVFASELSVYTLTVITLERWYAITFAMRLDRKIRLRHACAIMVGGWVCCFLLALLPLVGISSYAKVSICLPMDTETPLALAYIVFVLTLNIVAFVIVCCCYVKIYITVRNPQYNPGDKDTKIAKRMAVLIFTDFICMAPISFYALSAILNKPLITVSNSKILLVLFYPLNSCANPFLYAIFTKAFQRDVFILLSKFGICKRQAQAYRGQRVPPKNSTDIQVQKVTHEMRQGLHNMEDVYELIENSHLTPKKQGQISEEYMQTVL
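HEK 293 cells stably expressing TSHR and a cAMP-gated CNG channel; parental CNG-only cells as counterscreen. Cells preloaded 60 min with membrane potential dye plus 100 uM RO 20-1724, then compound 30 min; fluorescence read at 590 nm.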
p53ts 39C kill – qHTS Screen for Compounds that Selectively Target Cancer Cells with p53 Mutations: Cytotoxicity of p53ts Cells at the Nonpermissive Temperature; AID 902, 2007; Potency, µM (highest dose often 46.1 µM), inactives show top-dose activity change, negative = cell killing, actives largely listed as cytotoxic; hit rate 1.5% among 130,000; H1299-p53A138V viability at 39C, ATP luminescence, 24 h; note: % is set by controls: 0 for no effect and ±100 for the full control effect; nearly all actives have a fitted effect of over 55% in size
Imprint erasure – qHTS Assay for Compounds that Induce Erasure of Genomic Imprints. mouse ES Peg3-LacZ reporter, beta-gal luminescence, 40 h. Potency, µM (series often up to 60.7 µM), for inactives: at the highest dose activity change, positive = activation, most hits filed as activators. hit rate 0.02% among 110,000. AID 1948, 2009
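Each well holds 300 Peg3LacZ-Neo (maternal) female ES cells incubated 40 h at 37C, 5% CO2. LacZ is measured by BetaGlo luminescence, with AC50 and maximum efficacy derived from dose-response curves.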
p53ts 32C tox – qHTS Screen for Compounds that Selectively Target Cancer Cells with p53 Mutations: Cytotoxicity of p53ts Cells at the Permissive Temperature; hit rate 0.93% among 130,000; H1299-p53A138V at 32C, ATP luminescence viability, 24 h; AID 924, 2007; Potency, µM (series often up to 46.1 µM), for inactives: top-dose activity change, negative = cytotoxicity, usual class: cytotoxic;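 note: 0% = DMSO and -100% = full killing by reference compound; nearly all actives have a fitted effect of over 55% in size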
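H1299-p53 A138V cells (temperature-sensitive p53) exposed 24 h to up to 46 uM compound at 32C, where p53 is wild-type in conformation. Viability read as ATP luminescence and normalised to DMSO and 100 uM tamoxifen. AC50 fitted with the Hill equation.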
Active calls of the source: *; ? = inconclusive; nt = not tested or not shown; [ ] = dose if it differs, or a comment. An excerpt weighted towards active compounds, which were near 3.1% of everything screened. Unless noted, calls come from the whole dose curve; as a rule, active = well fitted curve in the direction sought with a large enough effect; inconclusive = small, poorly fitted or top-dose-only effect, or another doubt; inactive = no such curve, though single readings can be large; an effect the other way counts as inactive or inconclusive. Potency is the fitted concentration of half-maximal effect.

SMILES	IkB sig inh	HEK293 cAMP cs	TSHR agonist	p53ts 39C kill	Imprint erasure	p53ts 32C tox
Cc1ccc(C)c(N2CCN(C(=O)c3ccc(CS(=O)(=O)c4ccccc4C)o3)CC2)c1	?	?	?	?	-25.5%	-24.6%
COC(=O)c1ccc2c(=O)n(CCCCCC(=O)N3CCN(c4cc(Cl)ccc4C)CC3)c(=O)[nH]c2c1	-0.3%	nt	nt	3.98µM*	-11.5%[10.9 µM]	6.31µM*
COc1ccc(-n2c(SCC(=O)NCc3ccccc3)nc3c([nH]c4ccccc43)c2=O)cc1	3.0%	nt	nt	?	-12.6%[10.9 µM]	3.2%
COc1cccc(NC(=O)Nc2cc(-c3cn4cccnc4n3)ccc2OC)c1	?	nt	nt	10µM*	-11.5%[10.9 µM]	10µM*
CCN1CCC[C@@H]1CNC(=O)c1c(O)c(Cl)cc(Cl)c1OC	6.5%	-6.3%	5.1%	11.6%	nt	-13.6%
Cc1ccc(-n2ncc3c(NC4CCCCC4)ncnc32)cc1C	?	nt	nt	12.6µM*	-22.8%[10.9 µM]	-15.8%
c1ccc2sc(-c3ccc4c(c3)OCO4)nc2c1	?	16.0%	11.1%	7.94µM*	-93.7%	15.8µM*
O=C(NCCN1CCCCC1)c1ccc(Cn2c(SCc3ccccc3)nc3cccnc32)cc1	?	nt	nt	10µM*	-12.3%[10.9 µM]	12.6µM*
CC(C)CCCC(C)C1CCC2C3CC=C4CC(O)CC[C@@]4(C)C3CC[C@@]12C (stereo partly drawn)	nt	nt	nt	2.1%	-6.7%	0.2%
CCOCCCNC(=O)NC(C)c1c(-n2cccc2)sc2c1CCN(CC)C2 (stereo not drawn)	nt	nt	nt	nt	nt	-1.6%
CC(C)COc1ccc(C(=O)Nc2cc(-c3ccccc3)no2)cc1	-1.9%	nt	nt	-1.0%	-18.0%[10.9 µM]	6.1%
O=C(NCCCN1CCN(c2ccccc2F)CC1)c1cc2c(s1)-c1ccccc1OC2	?	nt	nt	12.6µM*	-11.0%[10.9 µM]	?
CCCCOc1ccc(NC(=O)Cn2nnnc2-c2ccccc2F)cc1	-0.1%	nt	nt	?	18.3%[10.9 µM]	9.3%
NS(=O)(=O)c1ccc(CCNC(=O)c2ccc3nc(CCc4ccccc4)oc3c2)cc1	-0.4%	nt	nt	6.5%	-17.4%[10.9 µM]	-10.4%
COc1ccc(-c2cc(C(=O)NCCc3ccccc3)c3c(-c4ccccc4)[nH]nc3n2)cc1	?	nt	nt	12.6µM*	-4.9%[10.9 µM]	?
Cc1ccc(C(=O)[C@@H]2[C@@H]3[C@@H](C(=O)[C@@H]4OC[C@H]3O4)[C@@H]3C=Cc4ccccc4N23)cc1	3.1%[11.4 µM]	-8.1%	-1.8%	nt	nt	nt
O=c1c2cc3c(cc2nc2sc(Nc4ccccc4)nn12)OCO3	-0.6%	nt	nt	15.8µM*	-4.3%[10.9 µM]	12.6µM*
c1cncc(-c2nc(NCc3cccs3)c3ccccc3n2)c1	-2.1%[11.4 µM]	14.1%	31.6µM*	-20.9%	-4.3%	-0.1%
Cc1ccc2nc3ccc(N4CCN(C)CC4)nn3c(=O)c2c1	-2.8%	3.8%	5.2%[11.4 µM]	?	-15.0%	3.98µM*
COCCCN1C(=O)c2[nH]nc(-c3ccccc3O)c2C1c1ccc(Cl)cc1 (stereo not drawn)	?	25.1%	18.1%	2.8%	-15.1%	32.6%
O=C(N1CCOCC1)C1(c2ccccc2)CCCCC1	0.7%	10.3%	-9.5%	9.9%	13.0%	5.0%
COc1ccc(-c2nn3c(-c4ccccc4C)nnc3c3ccccc23)cc1	3.7%	nt	nt	10µM*	5.5%[10.9 µM]	25.2%
